Source: PubChem (several laboratories)
CYP2C19 inhib – blockers of cytochrome P450 2C19 activity – biochemical, luminescence, ADME assay, primary screen | P33261 | CYP2C19 Supersomes, luciferin-H EGE luminescence, 30 min | inhibition, % at 5 µM | 21% of 96,000 active | AID 778, 2007;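 active = CYP2C19 inhibition above a set limit at 5 µM in the primary screen, cut at about 50% in these data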;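 note: plate controls were negative control wells for no effect and 2.5 mM tranylcypromine positive control for full effect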
Target sequence (P33261 whole entry, looked up): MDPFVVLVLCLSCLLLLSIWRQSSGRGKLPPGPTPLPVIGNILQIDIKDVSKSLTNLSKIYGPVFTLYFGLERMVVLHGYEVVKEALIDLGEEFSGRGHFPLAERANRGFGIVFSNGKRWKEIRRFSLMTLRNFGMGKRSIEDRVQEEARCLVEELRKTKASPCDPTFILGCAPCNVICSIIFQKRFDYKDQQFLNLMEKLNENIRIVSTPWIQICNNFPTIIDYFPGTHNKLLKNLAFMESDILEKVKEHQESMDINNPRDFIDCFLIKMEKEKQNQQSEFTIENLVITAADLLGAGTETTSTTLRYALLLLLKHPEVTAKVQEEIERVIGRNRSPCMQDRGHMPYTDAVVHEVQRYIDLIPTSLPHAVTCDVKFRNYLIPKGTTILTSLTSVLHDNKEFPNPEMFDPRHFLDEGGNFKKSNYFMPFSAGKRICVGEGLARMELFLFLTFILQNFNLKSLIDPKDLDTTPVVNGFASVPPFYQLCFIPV
MRP-1 activ – H69AR viability gain despite doxorubicin, primary screen, MRP-1 activator project, H69AR cells, CellTiter-Glo. AID 799, 2007. viability rescue. 0.61% of 140,000 active. viability increase, % at 10 µM;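 active = viability gain under doxorubicin at or above a set limit, the compound median plus 3 SD, cut at about 4.7% in these data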;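 note: MRP-1 overexpressing cells given doxorubicin 25 µM after compound pretreatment; 18-22 h compound pretreatment then 72 h with doxorubicin before readout; 0% = doxorubicin-only wells and 100% = vehicle-treated cells without doxorubicin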
CYP2C9 act – human CYP2C9 activators, primary screen, biochemical, luminescence | activation factor at 5 µM | 1.4% of 96,000 active | recombinant CYP2C9, luciferin-H conversion; hits give high values; factor 1 = untreated enzyme, 0 = blocked | Cytochrome P450 2C9 (Homo sapiens), P11712 | AID 1024, 2008;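 active = activation factor of 2 or more for CYP2C9 at a 5 µM dose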;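 note: 0 = sulfaphenazole-blocked wells and 1 = vehicle-only wells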
MRP reversal – reversal of MRP1-mediated doxorubicin resistance, primary screen, H69AR cells, doxorubicin co-treatment. H69AR cells + 2 uM doxorubicin, CellTiter-Glo, 72 h. differential viability (reversal), % at 10 µM. 0.04% of 85,000 active;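 active = viability drop by adding the cancer drug above about 55%, with treated viability meeting a 40% cutoff, limit read from the data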;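 note: viability without doxorubicin minus viability with 2 µM doxorubicin for each compound; larger differential means the compound sensitizes cells more to doxorubicin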
CYP2C19 activ – human CYP2C19 activators, primary screen, biochemical, luminescence. Cytochrome P450 2C19 (Homo sapiens), P33261. recombinant CYP2C19, luciferin-H EGE luminescence; hits give high values; 0 = fully inhibited enzyme, 1 = untreated enzyme. activation factor at 5 µM. 96,000 tested, under 10 active;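 active = activation factor of at least 2 at 5 µM in the primary screen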;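 note: 0 = wells with 2.5 mM tranylcypromine and 1 = vehicle-only wells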
CYP2C9 inh – blockers of cytochrome P450 2C9 activity – biochemical, luminescence, ADME assay, primary screen; inhibition, % at 5 µM; AID 777, 2007; P11712; 20% of 96,000 active; CYP2C9 Supersomes, luciferin-H conversion;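 active = blocking of liver enzyme CYP2C9 beyond about 50% at 5 µM, limit read from the data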
Numbers without * were called inactive; x = not tested or not shown. In the library only some 21% were active in any assay of this set; here they are far more common.

SMILES	CYP2C19 inhib	MRP-1 activ	CYP2C9 act	MRP reversal	CYP2C19 activ	CYP2C9 inh
CC1C(C#N)=C(N)OC2=C1C(=O)CC(C)(C)C2 (stereo unspecified)	7.8	-0.1	0.9	-14.2	0.9	10.7
COC(=O)c1cccc(NC(=O)Cc2nc(-c3ccccc3)sc2-c2ccc(C)cc2)c1	x	0.7	x	x	x	x
N=c1c2c(-c3ccccc3)c(-c3ccccc3)n(Cc3ccco3)c2ncn1Cc1ccco1	66.0*	-4.5	0.2	0.1	0.3	83.0*
Brc1ccccc1-c1nnc2sc(Cc3ccccc3)nn12	95.1*	-0.5	0.4	0.1	0	61.6*
O=c1cc(CSc2nnc(COc3ccccc3Cl)o2)nc2sccn12	87.5*	1.8	0.5	10.4	0.1	52.9*
Cn1c(-c2sc(=S)n(-c3ccccc3)c2N)nc2ccccc21	-8.9	-2.5	1.1	0.4	1.1	-6.6
O=C(c1ccccc1NS(=O)(=O)c1ccc2c(c1)OCCO2)N1CCOCC1	x	-1.8	x	8.3	x	x
Cc1cc(N)ccc1-n1c(C)ccc1C	52.6*	-3.6	0.6	-27.8	0.5	35.5
CCOc1ccc(S(=O)(=O)NCc2ccco2)cc1	21.9	-0.2	0.9	x	0.8	9.5
CN(C)/C=N/c1sc2c(c1C#N)CC(C)(C)NC2(C)C	x	2.5	x	7.5	x	x
CCOC(=O)N1CCC(NC(=O)CCc2nc(-c3ccccc3F)no2)CC1	59.8*	-2.1	0.4	5.6	0.4	58.9*
Cc1csc(NC(=O)c2nc(-c3ccccc3)n(-c3ccccc3)n2)n1	43.1	-2.0	0.2	-45.5	0.6	75.3*
CC12CCC(C(=O)NCc3ccc4c(c3)OCO4)(CC1=O)C2(C)C (stereo unspecified)	47.3	-3.5	1	14.9	0.5	3.1
O=C(c1cccc(F)c1)N1CCN(c2cccc(Cl)c2)CC1	94.2*	-3.5	0.1	-30.1	0.1	85.7*
CCOC(=O)/C(=C/c1ccc(OC)cc1)NC(=O)c1ccco1	x	-1.2	x	x	x	x
CCS(=O)(=O)c1ccc2oc(SCC(=O)NC34CC5CC(CC(C5)C3)C4)nc2c1	48.3	-3.3	0.6	-1.6	0.5	37.0
O=C(NNC(=O)c1ccccc1Br)c1ccc(Cl)c(Cl)c1	24.5	0.0	2.2*	x	0.8	-122.9
CC(=O)c1cccc(NC(=O)C2CCCN(S(=O)(=O)c3ccc(F)cc3)C2)c1 (stereo unspecified)	87.3*	-1.1	0.2	-2.0	0.1	75.9*
COc1ccc(C(=O)N2CCCC(c3nc(-c4cccs4)no3)C2)cc1OC (stereo unspecified)	54.6*	-1.8	1	-19.4	0.5	4.5
O=C(O)/C=C/c1cn(-c2ncc(C(F)(F)F)cc2Cl)c2ccccc12	-2.5	-1.7	1	x	1	-2.9
O=C1C(=O)N(Cc2ccco2)C(c2cccc(Cl)c2)/C1=C(\O)c1ccc2c(c1)OCCO2 (stereo unspecified)	x	-3.4	x	x	x	x
CCOc1ccccc1N1CCN(C(=O)c2cc(C)oc2C)CC1	68.0*	-3.9	0.7	-3.9	0.3	26.8
O=C(N=C1c2ccccc2CN1c1ccc(F)c(Cl)c1)c1cccnc1Cl	x	-1.9	x	x	x	x
O=C(c1ccccc1C(F)(F)F)N1CCN(S(=O)(=O)c2ccccc2)CC1	87.0*	1.0	0.9	-0.2	0.1	7.1
COc1ccc(CNc2nc3c(c(C(F)(F)F)n2)CCCCC3)cc1	30.7	-2.2	0.5	12.7	0.7	53.1*
COC(=O)c1cn(NC(=O)/C=C/c2cc(OC)ccc2OC)c(=O)c2ccccc12	x	-2.4	x	x	x	x
N/C(Cc1ccc(Cl)cc1Cl)=N\OC(=O)c1cccs1	53.8*	-0.5	0.6	x	0.5	43.5
CC1CCCCN1C(=O)c1cc2nc(-c3ccccc3)cc(-c3ccccc3)n2n1 (stereo unspecified)	x	1.7	x	-8.2	x	x
CCNC(=S)NNC(=O)c1cc(-c2cccc(OCC)c2)nc2ccccc12	37.6	0.4	0.2	x	0.6	84.1*
O=C(CCSCc1ccccc1Cl)NC1CCCC1	x	-2.7	x	x	x	x
